Structures are written as SMILES. The panel holds about 83,000 compounds, 20% with a hit somewhere; the sample as a whole holds those more often.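 Single-concentration screen, 48 h exposure, 96-well plates. Endpoint: percent growth. Below 10 = active.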 Unmarked numbers belong to inactive results. Activity calls are given as the source filed them.

The subject of the assay is SK-MEL-28 melanoma. As to the kind of experiment: NCI-60 one-dose screen, 48 h (100 = growth as untreated, 0 = no growth, -100 = all killed). Conditions: 10 µM unless noted. On the procedure: Growth inhibition of the SK-MEL-28 human tumor cell line is measured as a screen for anti-cancer activity. Cells are grown in 96 well plates and exposed to the test compound for 48 hours. Compounds are tested at a single concentration, which is 10^-5 M for most compounds. The reported endpoint is percent growth (GI% or GIPRCNT), where numbers from 0 - 100% represent growth inhibition, and numbers from -100% - 0 represent cell death. For example, a value of 40 represents 60% growth inhibition. A value of 0 means no net growth occurred over the course of the experiment. A value of -40 indicates 40% of cells at the beginning of the experiment died by the end of the experiment. A value of -100 means all cells are dead at the end of the experiment.
NCI-60 Human Tumor Cell Lines Screen was performed using the standard one-dose NCI protocol, which is described in more detail at https://dtp.cancer.gov/discovery_development/nci-60/default.htm.
Compounds with GIPRCNT values below 10 were considered active. Activity score was based on GIPRCNT using the following formula: […]
Score is 0 for GIPRCNT values of 100 or above, 50 for GIPRCNT values of 0, and 100 for GIPRCNT values of -100.
For the molecule `CN1CCN(c2ccc(C(=O)/C=C/c3cc(C(F)(F)F)cc(C(F)(F)F)c3)cc2)CC1`, the growth was -96.8% (active).

`CSc1ccc(C(=O)Nc2ccc3nn(/C(C#N)=C/c4ccccn4)nc3c2)cc1`: the growth was -83.5% (active).

Regarding `CN(C)CCOc1ccc(C(=O)C2[C@H](c3ccc(Cl)cc3)[C@@H](c3ccccc3)NC23C(=O)Nc2ccc(Br)cc23)cc1` (stereo not given in full), the growth was 37.6%.

In the case of `COc1ccc(C(=O)/C=C/c2ccc(OCc3ccc(F)cc3)c(OC)c2)cc1OC`, the growth was 46.8%. `Cc1cccc(Nc2nc3ccccc3nc2/C=C/c2ccc(F)cc2)c1`: the growth was 101%. For the molecule `Cc1cc2nc3c4ccccc4n(CC4=NCCN4)c3nc2cc1C`, the growth was -93.5% (active). Take `COc1c(F)ccc(C(=O)Nc2ccc3nc(NC(=O)C4CCCN(S(=O)(=O)c5ccc(C#N)cc5)C4)sc3c2)c1F` (stereo not given): the growth is 105%. Take `Cc1ccc(S(=O)(=O)c2nc(S(=O)(=O)c3ccc(C)cc3)c(Cl)s2)cc1`: the growth was 29.4%. Take `COc1ccc(C(=O)/C=C/c2cc3c(cc2Br)OCO3)cc1S(N)(=O)=O`: the growth is 27.6%. In the case of `CCCCSc1nc(Nc2ccc(S(N)(=O)=O)cc2)c(C#N)c(-c2ccc(Cl)cc2)n1`, the growth is 63%.

Take `COC(=O)C[C@](O)(CCCC(C)(C)O)C(=O)O[C@H]1C(OC)=C[C@@]23CCCN2CCc2cc4c(cc2[C@@H]13)OCO4`: the growth is -35.4% (active). In the case of `CN(C)c1nc(NCCNS(=O)(=O)c2ccc(C3=Nc4c(N)nc(N)nc4NC(c4ccccc4)C3)cc2)nc(Nc2ccc(F)cc2)n1` (stereo not given), the growth is 60.2%. On to `COc1cc2c(c(OC)c1OC)C(=O)CC(c1cccc(NC(=O)c3cccc(NC(=O)[C@H](C)NC(=O)OC(C)(C)C)c3)c1)O2` (stereo not given in full), for which the growth was 85.6%. Then `COc1cc2c(c(OC)c1OC)C(=O)CC(c1cccc(NC(=O)c3cc([N+](=O)[O-])ccc3Cl)c1)O2` (stereo not given), with 34.1%. For `COc1ccc(N2N=C(c3ccc4c(c3)OCO4)CC2c2cccc(NC(=O)CCNS(=O)(=O)c3ccc(Cl)cc3)c2)cc1` (stereo not given), the growth is 28.2%. In the case of `COc1cc(-c2ccc(/C=N/NC(=O)c3[nH]c4ccc(Br)cc4c3-c3ccccc3)s2)cc(OC)c1OC`, the growth is 84.1%. Take `Cc1cc2c(cc1Cl)C(=O)/C(=C/c1ccc(F)cc1)O2`: the growth is 111%. As to `COCOc1ccc2c(=O)c(C)c(C(=O)N[C@@H](Cc3ccccc3)C(O)C(=O)NCCc3ccc(OC)cc3)oc2c1` (stereo not given in full), the growth is 124%. With `CC(/C=C1\SC(=S)N(CCCC(=O)NC(CC(C)C)C(=O)O)C1=O)=C\c1ccccc1` (stereo not given), the growth was 94.8%. Take `Cn1cc(-c2cc(N)n3nc(-c4cn(C)c5ccc(Cl)cc45)cc3n2)c2ccccc21`: the growth is 97.4%.

Consider `CCOc1ccc(-c2c(C#N)c(-c3ccc(Cl)cc3)nc3n[nH]c(-c4ccc(Cl)cc4)c23)cc1OC`, for which the growth was 60.2%. As for `COc1cc2oc(-c3cccc(C(=O)Nc4ccc(Cl)cc4)c3)cc(=O)c2c(OCCNC(=O)[C@@H](N)CCC(=O)O)c1OC`, the growth was 78.8%.

In the case of `CC1=C(C(=O)c2ccccc2)C(c2cccc3ccccc23)n2c(nc3ccccc32)N1` (stereo not given), the growth is 84.1%.

`CCCCCCCS(=O)(=O)N1CCCC(C(=O)Nc2nc3ccc(NC(=O)c4ccc(F)c(OC)c4F)cc3s2)C1` (stereo not given): the growth was 74.2%. Then `O=c1[nH]c2ccccc2cc1CSc1nccc(-c2ccc3ccccc3c2)n1`, with 86.3%; and `COc1cc(OC)c2c3nc4cc(C)c(C)cc4nc3n(CCN(C)C)c2c1`, with 66.5%; and `COc1cc(CNC(=O)/C=C/c2ccc3c(c2)OCO3)ccc1OCc1cn(-c2cccc(C(F)(F)F)c2)nn1`, with 5.76% (active).

On to `COc1ccc(NC(=O)Cn2c(O)c(N=Nc3ccc(S(N)(=O)=O)cc3)c3ccccc32)cc1`, for which the growth is 26.7%.

Turning to `CCCSc1nc(Nc2ccc(S(N)(=O)=O)cc2)c(C#N)c(-c2ccc(Cl)cc2)n1`, the growth was 73.8%. With `Cc1ccc(-c2nc(C#N)c(S(=O)(=O)N3CCN(S(=O)(=O)c4ccc(Cl)cc4)CC3)o2)cc1`, the growth was 98.7%. As to `CCCCOc1ccc(NC(=O)c2sc3nc(C)ccc3c2N)cc1`, the growth is 50.7%. Take `CC(C)CSc1nc(NCCc2c[nH]c3ccccc23)c(C#N)c(-c2ccc(F)cc2)n1`: the growth was 79.1%. Regarding `CC1(C)CC[C@]2(C(=O)O)CC[C@]3(C)C(=CCC4[C@@]5(C)C[C@@H](O)[C@@H]6OC(c7ccccc7F)OC[C@@]6(C)C5CC[C@]43C)C2C1` (stereo not given in full), the growth was 19.7%. For `CC(=O)OCC1OC(OC2C(COC(C)=O)OC(n3cc(COc4ccc5ccc(=O)oc5c4)nn3)C(OC(C)=O)C2OC(C)=O)C(OC(C)=O)C(OC(C)=O)C1OC(C)=O` (stereo not given), the growth is 109%. Then `CCOC(=O)c1ccc(Nc2nc(NN)nc(-c3ccc(OC)cc3)c2C#N)cc1`, with 113%; and `C/C(=N\N=C1/C(=O)Nc2ccccc21)c1ccc2c(c1)Nc1ccccc1S2`, with 75%; and `COc1ccc2c(c1)c(/C=N/Nc1ccc3ccccc3n1)cn2C`, with -1.59% (active).

For the molecule `S=c1c2ccccc2nc2n1CCc1c-2[nH]c2ccccc12`, the growth was 74.8%. On to `Cc1ccccc1[C@H]1C(C(=O)c2ccc(Cl)cc2)C2(N[C@@H]1c1ccccc1)C(=O)Nc1ccccc12` (stereo not given in full), for which the growth was -34.3% (active). As to `CC12CC[C@@H]3[C@]4(C)COC(c5cn[nH]c5-c5cccc(Cl)c5)O[C@@H]4CC[C@@]3(C)[C@@H]1CC(C1=CCOC1=O)O2` (stereo not given in full), the growth was 36.3%.
